Reference: PubChem BioAssay (NCI)
The panel holds about 83,000 compounds, 20% with a hit somewhere; the sample as a whole holds those more often.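 Values shown are percent growth following 48 h exposure of cells in 96-well plates to a single concentration of compound; below 10 was considered active.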 The source made the active and inactive calls.

How the values were obtained:
Test in all cases: NCI-60 one-dose screen, 48 h (100 = growth as untreated, 0 = no growth, -100 = all killed)
Conditions in all cases: 10 µM unless noted
[1] = test system: HCT-15 colon
[2] = test system: HT29 colon
[3] = test system: SNB-75 CNS
[4] = test system: SNB-19 CNS
[5] = test system: U251 CNS
[6] = test system: PC-3 prostate
[7] = test system: SK-MEL-5 melanoma
[8] = test system: UACC-62 melanoma
[9] = test system: SK-MEL-28 melanoma
[10] = test system: SK-MEL-2 melanoma
[11] = test system: EKVX NSCLC
[12] = test system: SN12C renal
[13] = test system: UO-31 renal
[14] = test system: TK-10 renal
[15] = test system: ACHN renal
[16] = test system: CAKI-1 renal
[17] = test system: A498 renal
[18] = test system: CCRF-CEM leukemia
[19] = test system: MOLT-4 leukemia
[20] = test system: LOX IMVI melanoma

Measured: growth

O=C(/C=C/c1ccc([N+](=O)[O-])o1)NNC(=O)c1cc2ccccc2cc1O
inactive: [3] 45.7% | [4] 33.5% | [5] 17.5% | [6] 38.4% | [11] 38.6% | [14] 19.3% | [16] 22.5%
active: [1] -62.7% | [2] 7.4% | [7] -86.9% | [8] -99.1% | [9] -46.1% | [10] -50.9% | [12] 7.5% | [13] 2.06% | [15] -82% | [17] -51% | [18] 6.58% | [19] 3.05%

COc1ccc2c(c1)c(-c1nn3cc(-c4cccs4)nc3s1)cn2C
inactive: [1] 47.6% | [2] 52.1% | [3] 50.3% | [4] 82.5% | [5] 65.9% | [6] 69.6% | [7] 66.7% | [8] 64.1% | [9] 97.8% | [10] 91.5% | [11] 66.2% | [12] 79.3% | [13] 39.3% | [14] 73.3% | [15] 69.9% | [16] 55.3% | [17] 50.3% | [18] 67% | [19] 45.7%

COc1ccc(C(=O)N=Nc2c(O)n(C)c3ccccc23)cc1
inactive: [1] 91.6% | [2] 103% | [3] 91.6% | [4] 87.3% | [5] 98.5% | [6] 90.9% | [7] 89.1% | [8] 90.6% | [9] 107% | [10] 114% | [11] 77% | [12] 94.5% | [13] 69.3% | [14] 146% | [15] 91.4% | [16] 82.3% | [17] 99.5% | [18] 94.2%

O=[N+]([O-])c1ccc(Cl)c(-c2cc(CCCCO)on2)c1
inactive: [1] 110% | [2] 103% | [3] 81.7% | [4] 95.4% | [5] 101% | [6] 104% | [7] 104% | [8] 93.8% | [20] 97.6% | [9] 107% | [11] 103% | [12] 94.5% | [13] 86% | [14] 119% | [15] 101% | [16] 87.2% | [17] 87.1% | [18] 108% | [19] 109%

Cn1cc(C(=O)c2nc(-c3cn(C)c4ccc(F)cc34)no2)c2cc(F)ccc21
inactive: [1] 93.4% | [2] 95.5% | [3] 87.4% | [4] 104% | [5] 98.1% | [6] 80.3% | [7] 94.2% | [8] 88.4% | [9] 110% | [10] 102% | [11] 107% | [12] 91.9% | [13] 63% | [14] 108% | [15] 94.1% | [16] 88.9% | [17] 113% | [18] 92% | [19] 99.6%

O=C(CSc1nccc(Nc2ccc(S(=O)(=O)Nc3nccs3)cc2)n1)c1ccc(C(F)(F)F)cc1
inactive: [1] 103% | [2] 106% | [3] 91.5% | [4] 93.2% | [5] 86.6% | [6] 93.2% | [7] 95.1% | [8] 93.2% | [20] 99.2% | [9] 108% | [11] 94.4% | [12] 102% | [13] 69.2% | [14] 112% | [15] 100% | [16] 90.1% | [17] 109% | [18] 108% | [19] 112%

COc1ccc2[nH]c(-c3ccccc3)c(/C=C(\C#N)S(=O)(=O)c3ccccc3)c2c1
inactive: [1] 39.3% | [2] 21% | [3] 48.1% | [4] 63.2% | [5] 39% | [6] 49.6% | [7] 14.9% | [8] 42.1% | [9] 53.4% | [10] 87% | [11] 56.7% | [12] 67% | [13] 70.2% | [14] 92.4% | [16] 76.6% | [17] 57.2% | [18] 36.2% | [19] 17.4%

C=C1CC[C@@]2(C#N)[C@H]3[C@H](CC[C@@H]2C)[C@@H](C)C[C@@H](CC(C)(C)C#N)[C@H]13
inactive: [1] 43.6% | [2] 46.8% | [3] 44.6% | [4] 56.4% | [5] 46.4% | [6] 23.2% | [7] 37.5% | [8] 43.5% | [9] 60.3% | [10] 61.3% | [11] 32.9% | [12] 60.7% | [13] 14% | [14] 50.6% | [15] 28% | [16] 19% | [17] 51.1% | [18] 22% | [19] 29.3%

CCOC(=O)c1cn2ncnc(Oc3ccc(NC(=O)NCCN4CCOCC4)c(Cl)c3)c2c1C
inactive: [1] 96.3% | [2] 104% | [3] 76.8% | [4] 95.1% | [5] 98.4% | [6] 91.2% | [7] 98.5% | [8] 97.6% | [9] 97.1% | [10] 113% | [11] 96.3% | [12] 95.8% | [13] 80.8% | [14] 98% | [15] 99.5% | [16] 87.7% | [17] 85.2% | [18] 96.6%

COc1cc2oc(-c3ccc(O)cc3)cc(=O)c2c(O)c1-c1c(OC)cc(O)c2c(=O)cc(-c3ccc(O)cc3)oc12
active: [3] -2.61% | [7] -49.5% | [8] -26.3%
inactive: [1] 30.4% | [2] 12.1% | [4] 17.8% | [5] 19.2% | [6] 72.3% | [20] 18.2% | [9] 18.3% | [11] 85.5% | [12] 15.8% | [13] 14.6% | [14] 75.3% | [15] 49.4% | [17] 83.9% | [18] 44.9% | [19] 32.6%

CCOC(=O)C1=C(N)Oc2c(sc3c(C)cccc23)C1c1ccc(OC)cc1 (stereo not given)
active: [3] -3.57% | [16] 5.78% | [17] 4.89%
inactive: [1] 21.7% | [2] 84.7% | [4] 28.8% | [5] 26.6% | [6] 28.7% | [7] 52.5% | [8] 17% | [9] 46.5% | [10] 22.9% | [11] 88.5% | [12] 39.7% | [13] 41.5% | [14] 110% | [15] 34% | [18] 24.3% | [19] 29.4%

COc1ccc2sc3c(NCCCN(C)C)nc4ccccc4c3c(=O)c2c1
inactive: [1] 50.2% | [3] 53.5% | [4] 71.4% | [6] 63% | [7] 66.4% | [8] 77.3% | [10] 95.9% | [11] 70% | [12] 72.3% | [13] 48.4% | [14] 78% | [15] 69.9% | [16] 63% | [17] 17.4%
active: [2] -47.5% | [5] -1.18% | [9] -73.1% | [18] 4.23% | [19] -16.2%

CCCCC[C@H](O)C/C=C1/C(=O)C=C[C@@H]1C/C=C\CCCC(=O)O
inactive: [1] 69.5% | [2] 59.8% | [3] 79.1% | [4] 83.4% | [5] 43.8% | [6] 78.4% | [7] 82.8% | [8] 60.9% | [9] 66.4% | [10] 79.6% | [11] 100% | [12] 52.3% | [13] 81.9% | [14] 111% | [15] 83.2% | [16] 80.7% | [17] 109% | [18] 14.9% | [19] 43.2%

Cc1ccc(C(=O)NN2C(=O)CSC2c2cccc([N+](=O)[O-])c2)cn1 (stereo not given)
inactive: [1] 109% | [2] 104% | [3] 84.6% | [4] 93.2% | [5] 95.6% | [6] 86.6% | [7] 104% | [8] 98.1% | [20] 90% | [9] 124% | [11] 98.7% | [12] 96.6% | [13] 14.9% | [14] 98.3% | [16] 79.5% | [17] 100% | [18] 90.8% | [19] 105%

CCOC(=O)c1cnn2c3ccccc3n(S(=O)(=O)c3ccc(OC)cc3)c12
inactive: [1] 13% | [2] 11.6% | [3] 61.3% | [4] 27.5% | [5] 26.3% | [6] 35.7% | [8] 25.7% | [9] 57.9% | [10] 66.7% | [11] 38.4% | [12] 22.2% | [13] 46.7% | [14] 79.7% | [15] 35.4% | [16] 42.3% | [19] 16.5%
active: [7] -15% | [17] -3.19% | [18] 9.32%
